Results filed as inconclusive are left out. The source made the active and inactive calls. Calls follow the shape of the dose curve; as a rule, active = well fitted curve in the direction sought with a large enough effect in the repeat runs; inconclusive = weak or mixed curves; inactive = no such curve, though single readings can be large; an effect the other way counts as inactive or inconclusive.
% is scaled to controls: 0 for no effect and ±100 for the full control effect.
Also: nearly all actives have a fitted effect of over 50% in size.

Chain of Cytochrome P450 1A2 (Homo sapiens) (P05177 whole entry, looked up): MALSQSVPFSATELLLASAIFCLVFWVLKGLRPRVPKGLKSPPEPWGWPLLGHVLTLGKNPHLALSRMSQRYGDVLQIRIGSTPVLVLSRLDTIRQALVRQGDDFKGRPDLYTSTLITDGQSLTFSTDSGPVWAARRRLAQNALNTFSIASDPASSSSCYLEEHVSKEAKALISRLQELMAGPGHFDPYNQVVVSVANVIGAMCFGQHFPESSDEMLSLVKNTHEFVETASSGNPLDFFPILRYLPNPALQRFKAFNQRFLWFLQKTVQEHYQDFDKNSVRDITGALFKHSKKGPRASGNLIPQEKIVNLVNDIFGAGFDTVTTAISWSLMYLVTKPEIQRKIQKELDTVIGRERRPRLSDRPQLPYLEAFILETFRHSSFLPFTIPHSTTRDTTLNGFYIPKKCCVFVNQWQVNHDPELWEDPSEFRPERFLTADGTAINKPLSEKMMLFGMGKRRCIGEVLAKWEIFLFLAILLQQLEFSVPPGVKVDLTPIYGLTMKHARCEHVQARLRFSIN
Chain of Voltage-gated inwardly rectifying potassium channel KCNH2 (Homo sapiens) (Q12809 whole entry, looked up): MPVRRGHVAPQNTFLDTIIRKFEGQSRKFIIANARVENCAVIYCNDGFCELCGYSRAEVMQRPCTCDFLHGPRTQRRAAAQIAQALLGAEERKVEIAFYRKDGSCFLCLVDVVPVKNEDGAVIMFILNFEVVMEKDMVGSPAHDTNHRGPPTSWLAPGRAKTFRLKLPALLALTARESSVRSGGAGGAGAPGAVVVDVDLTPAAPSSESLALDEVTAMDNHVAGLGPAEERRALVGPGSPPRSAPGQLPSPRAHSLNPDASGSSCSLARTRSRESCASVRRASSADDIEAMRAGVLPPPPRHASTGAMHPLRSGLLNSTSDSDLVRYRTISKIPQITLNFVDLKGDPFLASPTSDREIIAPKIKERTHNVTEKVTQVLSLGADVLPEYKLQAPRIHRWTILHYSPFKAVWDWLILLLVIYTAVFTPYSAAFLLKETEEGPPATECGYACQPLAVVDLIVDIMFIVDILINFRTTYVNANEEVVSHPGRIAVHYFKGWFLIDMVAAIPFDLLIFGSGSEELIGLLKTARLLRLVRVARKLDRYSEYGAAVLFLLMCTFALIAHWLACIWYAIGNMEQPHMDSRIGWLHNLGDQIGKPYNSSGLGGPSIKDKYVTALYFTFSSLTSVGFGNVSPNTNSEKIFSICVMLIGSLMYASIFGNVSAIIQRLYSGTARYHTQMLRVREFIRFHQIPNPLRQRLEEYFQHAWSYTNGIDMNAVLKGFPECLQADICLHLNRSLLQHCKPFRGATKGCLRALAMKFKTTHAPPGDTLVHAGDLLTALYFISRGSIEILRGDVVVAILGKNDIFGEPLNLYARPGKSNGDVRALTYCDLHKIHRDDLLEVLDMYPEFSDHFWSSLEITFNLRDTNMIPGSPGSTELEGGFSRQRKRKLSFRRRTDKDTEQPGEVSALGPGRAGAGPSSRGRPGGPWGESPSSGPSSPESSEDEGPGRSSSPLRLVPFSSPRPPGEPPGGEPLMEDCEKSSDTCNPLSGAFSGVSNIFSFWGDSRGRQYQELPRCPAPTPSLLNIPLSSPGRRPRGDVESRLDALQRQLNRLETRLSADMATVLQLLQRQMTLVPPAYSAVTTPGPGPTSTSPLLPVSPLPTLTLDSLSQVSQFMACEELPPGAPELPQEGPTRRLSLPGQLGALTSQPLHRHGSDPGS

The target in one test is Cytochrome P450 1A2 (Homo sapiens) (UniProt P05177). Put plainly: Cytochrome P450 Family 1 Subfamily A Member 2 (CYP1A2) small molecule antagonists: luciferase reporter qHTS assay (AID 1671199). Also: potency is read from the fitted curve at half-maximal effect. To be noted: P450-Glo CYP1A2 enzyme, luciferin luminescence, 1 h; series mostly up to 115 µM; activity change, negative = inhibition: at the top concentration. In short, it runs like this:
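Human CYP1A2 activity measured with a P450-Glo proluciferin substrate; compounds in DMSO preincubated 10 min at room temperature with enzyme-substrate mix, then NADPH regeneration system added for 1 h. Luciferin detection reagent, 20 min, luminescence read.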
Take `Cc1cc(CCC(=O)OCCOCCOCCOC(=O)CCc2cc(C)c(O)c(C(C)(C)C)c2)cc(C(C)(C)C)c1O`: the “activity change, negative = inhibition” value was -25.1% (inactive). Regarding `O=P(O)(O)Oc1ccccc1`, the “activity change, negative = inhibition” value is -14.6% (inactive).

Take `c1ccc(CCCc2ccncc2)cc1`: the Potency is 1.42 µM (active). Regarding `COC(=O)c1sccc1S(N)(=O)=O`, the “activity change, negative = inhibition” value is -15.5% (inactive). As for `C[C@@H]1C[C@H]2[C@@H]3CCC4=CC(=O)C=C[C@]4(C)[C@@]3(F)[C@@H](O)C[C@]2(C)[C@@]1(O)C(=O)COP(=O)(O)O`, the “activity change, negative = inhibition” value is -11.9% (inactive). With `FC(F)(F)C(F)(F)C(F)(F)C(F)(F)CCI`, the “activity change, negative = inhibition” value is -21.5% [at 53 µM] (inactive). Take `O=C(/C=C/c1ccc([N+](=O)[O-])cc1)c1ccccc1`: the Potency was 5.04 µM (active). For `O=C1CC[C@@H](C(=O)O)N1`, the “activity change, negative = inhibition” value was 14.1% [at 53 µM] (inactive). Take `CCCCCc1ccco1`: the Potency is 36.8 µM (active). Turning to `O=C(c1ccccc1)C1CCC1`, the “activity change, negative = inhibition” value is -24.5% (inactive).

For another test, the target named is Voltage-gated inwardly rectifying potassium channel KCNH2 (Homo sapiens) (UniProt Q12809). Briefly: Human Ether-a-go-go-Related Gene (hERG) channel small molecule antagonists: fluorescence cell-based qHTS assay (AID 1671200).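 Also: hERG-expressing U2OS cells given a thallium stimulus after FluxOR II dye loading.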 To be noted: hERG-U2OS cells, FluxOR thallium flux fluorescence; series mostly up to 76.8 µM; activity change, negative = inhibition: at the top concentration. In short, it runs like this:
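Channel function was assessed by thallium flux. Cells seeded the previous day and kept at 37 C took up FluxOR II dye over 1 h in the dark at room temperature, then sat another 10 min before stimulation.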
Background: The hERG channel carries a current that helps repolarise heart muscle cells.
For `Cc1ccc2c(c1[N+](=O)[O-])C(=O)c1ccccc1C2=O`, the “activity change, negative = inhibition” value was 0.784% [at 35.3 µM] (inactive).

For `CC(=O)NNC(C)=O`, the “activity change, negative = inhibition” value was 3.76% (inactive). Take `CCOC(=O)N1CCC(Nc2ccc(Cl)cc2N)CC1`: the “activity change, negative = inhibition” value was -0.859% [at 35.3 µM] (inactive). The same measure, in the same setting: in the case of `COc1ccc(-c2cc(=S)ss2)cc1` it was -4.35% [at 35.3 µM] (inactive). The same measure, in the same setting: in the case of `CCCCCCCC/C=C\CCCCCCCC(=O)OCCO` it was -16.6% (inactive); in that of `CCCc1nc2c(C)cc(-c3nc4ccccc4n3C)cc2n1Cc1ccc(-c2ccccc2C(=O)O)cc1`, -36.3% [at 35.3 µM] (inactive). In the case of `O=C1[C@@H]2[C@H]3CC[C@H](C3)[C@@H]2C(=O)N1CCCCN1CCN(c2ncccn2)CC1`, the “activity change, negative = inhibition” value is 1.36% [at 35.3 µM] (inactive).

For the compound `O=C(C(=O)c1ccco1)c1ccco1`, the “activity change, negative = inhibition” value was -2.15% (inactive). Same read-out and setting: then `CC(C)(C(=O)c1cccnc1)c1cccnc1`, with 10.1% [at 35.3 µM] (inactive); and `CCOc1ncc(F)c(=O)[nH]1`, with 2.26% [at 35.3 µM] (inactive). On to `CC(C)OC(=O)c1ccccc1C(=O)OC(C)C`, for which the “activity change, negative = inhibition” value is -0.416% (inactive). On the same count and under the same terms, then `CC(C)COC(=O)c1ccc(O)cc1`, with 1.33% (inactive); and `CC(=O)OC(C)C[N+](C)(C)C` (centres undefined), with -0.583% [at 35.3 µM] (inactive). For `COc1ccc(/C=C/C(=O)c2ccc(OC)cc2OC)cc1`, the “activity change, negative = inhibition” value was -0.255% [at 35.3 µM] (inactive). For the compound `CC1CCCO1` (centres undefined), the “activity change, negative = inhibition” value was 6.04% (inactive).

For the compound `CC/C=C\C/C=C\C/C=C\CCCCCCCC(=O)OCC`, the “activity change, negative = inhibition” value is -7.28% (inactive). The same measure, in the same setting: in the case of `OCC(CO)n1cnc(-c2ccc(F)cc2)c1-c1ccnc(Oc2ccccc2)n1` it was -0.512% (inactive); in that of `O=C1OC[C@H](Cc2cccc(O)c2)[C@H]1Cc1cccc(O)c1`, 2.16% [at 35.3 µM] (inactive); in that of `Cc1cc(CCC(=O)OCCOCCOCCOC(=O)CCc2cc(C)c(O)c(C(C)(C)C)c2)cc(C(C)(C)C)c1O`, -2.17% (inactive). The same measure, in the same setting: then `Cc1ccccc1S(N)(=O)=O`, with 1.9% (inactive); and `C[C@@H]1[C@H](O)[C@@H](C)/C=C/C=C\C=C\C=C\C=C\C=C\C=C\[C@H](O[C@@H]2O[C@H](C)[C@@H](O)[C@H](N)[C@@H]2O)C[C@@H]2O[C@](O)(C[C@@H](O)C[C@@H](O)[C@H](O)CC[C@@H](O)C[C@@H](O)CC(=O)O[C@H]1C)C[C@H](O)[C@H]2C(=O)O` (stereo in doubt), with 7.27% (inactive). `c1ccc(CCCc2ccncc2)cc1`: the “activity change, negative = inhibition” value was -4.25% (inactive). With `COC(=O)c1sccc1S(N)(=O)=O`, the “activity change, negative = inhibition” value was 0.986% (inactive). On the same count and under the same terms, in the case of `CC1C(C)(C)C2=C(C(=O)CCC2)C1(C)C` (centres undefined) it was -7.35% (inactive); in that of `C[C@@H]1C[C@H]2[C@@H]3CCC4=CC(=O)C=C[C@]4(C)[C@@]3(F)[C@@H](O)C[C@]2(C)[C@@]1(O)C(=O)COP(=O)(O)O`, 1.32% (inactive); in that of `FC(F)(F)C(F)(F)C(F)(F)C(F)(F)CCI`, 2.62% [at 35.3 µM] (inactive). Still for that read-out and setting: in the case of `O=C(/C=C/c1ccc([N+](=O)[O-])cc1)c1ccccc1` it was -23.8% (inactive); in that of `O=C1CC[C@@H](C(=O)O)N1`, 2.67% [at 35.3 µM] (inactive). The same measure, in the same setting: then `O=C(c1ccccc1)C1CCC1`, with -1.04% (inactive).

For the origin of these results see PubChem BioAssay (Tox21).
